From PubChem BioAssay (NCI)
About 83,000 compounds went through this panel and 20% of them were active in at least one assay; those are over-represented in the sample as a whole.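 Plates (96-well) were seeded with cells, treated with compound at one concentration, and incubated for 48 hours before percent growth was determined.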 The source made the active and inactive calls. How the source made its calls: active means growth percent below 10; inactive means the rest.

test system: T-47D breast; experiment: NCI-60 one-dose screen, 48 h (100 = growth as untreated, 0 = no growth, -100 = all killed); conditions: 10 µM unless noted

| SMILES | growth |
| --- | --- |
| O=C(CC12CC3CC(CC(C3)C1)C2)NCCOCCOCCNC(=O)c1cc2c(o1)C(=O)c1ccccc1C2=O | -11.8% (active) |
| CCN(CC)CCCNC(=O)c1ccc(N)cc1 | 102% (inactive) |
| CCCCCCCCc1cc[n+](CC(=O)c2ccc(Br)cc2)cc1 | -16.6% (active) |
| CC/C=C/[C@@H]1C=C[C@@H]2CCC[C@H]2[C@@H]1CC[C@H](O)[C@H](C)N | -45.4% (active) |
| N#Cc1c(NC(=O)c2ccc(Br)cc2)sc2c1CCCC2 | 47.2% (inactive) |
| O=[N+]([O-])c1ccc2[nH]cc(-c3c4ccsc4cc4[nH]c5ccc([N+](=O)[O-])cc5c34)c2c1 | 7.11% (active) |
| Cc1nc(Nc2ccc(N)cc2)c2ccccc2n1 | 101% (inactive) |
| CCCCN(Cc1ccc(C(=O)NO)cc1)C(=O)Nc1ccc(OCCCCCCCCCn2cc(CCCCC(=O)N[C@H](C(=O)N3C[C@H](O)C[C@H]3C(=O)NCc3ccc(-c4scnc4C)cc3)C(C)(C)C)nn2)cc1 | 32.2% (inactive) |
| COc1ccc(OC)c(/C=C2\COc3ccc(O)cc3C2=O)c1 | 96.7% (inactive) |
| CCOC(=O)C1=C(C)NC(SCc2nnc(-c3ccc(Cl)cc3)o2)=NC1c1ccc(Cl)cc1Cl (stereo not drawn) | 47.4% (inactive) |
| O[C@H]1CO[C@H]2[C@@H]1OC[C@@H]2Oc1ccc(Nc2ccnc(Nc3ccc(O[C@H]4CO[C@H]5[C@@H]4OC[C@@H]5O)c(Cl)c3)n2)cc1Cl | 2.36% (active) |
| COc1ccc(-n2nnc(C(=O)NCCc3c[nH]c4ccc(F)cc34)c2C)cc1 | 89.3% (inactive) |
| CC(=O)Nc1ccc2c(c1)Cc1c(F)cccc1-2 | 76.6% (inactive) |
